# Source: ChEMBL document CHEMBL3433997, “St. Jude Leishmania screening dataset” (2016)
# Values joined by “and” are separate entries in the source; they are usually repeats but may differ in a detail not shown here. Equal values may be shown once.
# Assays:
# Type in all cases: functional
# [1] = biological target: Solute carrier family 2, facilitated glucose transporter member 1 (Homo sapiens) (UniProt P11166); experiment: ST_JUDE_LEISH: Cytotoxicity at 2uM final concentration against transgenic Leishmania Mexicana promastigotes LmGLUT1 that are glucose transport deficient and complemented with the human glucose transporter GLUT1. Activity is measured by DNA content using SYBR green in vitro
# Sequence of Solute carrier family 2, facilitated glucose transporter member 1 (Homo sapiens) (P11166 whole entry): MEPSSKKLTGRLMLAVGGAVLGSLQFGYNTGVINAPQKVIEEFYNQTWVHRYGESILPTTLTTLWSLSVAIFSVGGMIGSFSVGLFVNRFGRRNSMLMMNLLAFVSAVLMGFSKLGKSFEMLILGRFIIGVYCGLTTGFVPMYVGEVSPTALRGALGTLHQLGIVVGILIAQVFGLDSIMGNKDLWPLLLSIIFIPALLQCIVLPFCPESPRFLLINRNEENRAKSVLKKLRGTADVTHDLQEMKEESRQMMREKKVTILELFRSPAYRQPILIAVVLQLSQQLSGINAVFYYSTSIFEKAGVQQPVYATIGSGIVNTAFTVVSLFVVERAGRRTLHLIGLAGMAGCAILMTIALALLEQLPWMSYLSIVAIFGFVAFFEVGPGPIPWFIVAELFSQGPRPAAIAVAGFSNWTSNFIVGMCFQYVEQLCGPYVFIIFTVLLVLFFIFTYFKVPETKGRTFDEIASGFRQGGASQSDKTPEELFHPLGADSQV
# [2] = biological target: Hexose transporter 1 (Plasmodium falciparum) (UniProt O97467); experiment: ST_JUDE_LEISH: Cytotoxicity at 2uM final concentration against transgenic Leishmania Mexicana promastigotes LmPfHT that are glucose transport deficient and complemented with the Plasmodium falciparum hexose transporter. Activity is measured by DNA content using SYBR green in vitro
# [3] = biological target: Glucose transporter (Leishmania mexicana) (UniProt O61059); experiment: ST_JUDE_LEISH: Cytotoxicity at 2uM final concentration against transgenic Leishmania Mexicana promastigotes LmGT2 that are glucose transport deficient and complemented with the L. Mexicana glucose transporter 2. Activity is measured by DNA content using SYBR green in vitro
SMILES,inhibition [1],inhibition [2],inhibition [3]
CC(C)(C)c1cc(/C=C/C(=O)NC2CCC(CN3CCC(c4c[nH]c5ccccc45)CC3)CC2)cc(C(C)(C)C)c1O (centres undefined),2.87% and 2.94%,0.49% and 5.11%,-0.51% and 1.19%
O=C(/C=C/c1cc([N+](=O)[O-])ccc1Cl)NC1CCC(CN2CCC(c3c[nH]c4ccccc34)CC2)CC1 (centres undefined),2.1%,1.69%,2.13%
COc1ccc(C2CNCc3c2cc(OC)c(OC)c3Cl)cc1 (centres undefined),4.33%,4.69%,-0.73%
O=C(NC1CCC(CN2CCC(c3c[nH]c4ccccc34)CC2)CC1)c1cc(-c2ccccc2Cl)oc1C(F)(F)F (centres undefined),0.8%,1.05%,0.55%
CN1CC=C(c2c[nH]c3ccc(C(=O)c4nccs4)cc23)CC1,-1.82%,-1.47%,-1.62%
COC(=O)c1ccc(CC(C)NCC(O)c2cccc(C(F)(F)F)c2)cc1 (centres undefined),2.79% and 2.21% and 1.58%,-0.93% and 1.17% and 2.06%,2.89% and 0.72% and 2.04%
CN1C(=O)OC[C@@H]1Cc1ccc2[nH]cc(C3=CCN(Cc4ccccc4)CC3)c2c1,2.44%,7.87%,-0.74%
CC[C@H]1CN2CC[C@H]1C[C@H]2[C@H](O)c1cc(N2CCCC(CO)C2)nc2ccc(OC)cc12 (some centres undefined),2.62%,1.73%,0.11%
Cc1ccc(CC(C)NCC(O)c2cccc(C(F)(F)F)c2)cc1 (centres undefined),1.64% and 2.89%,4.33% and 0.46%,1.68% and 0.49%
CC(Cc1ccc(Oc2ccc(Cl)cc2)cc1)NCC(O)c1cccc(Cl)c1 (centres undefined),-2.67%,-2.38%,-1.74%
O=C(/C=C/c1cc(C(F)(F)F)ccc1F)N1CCC(CN2CCC(c3c[nH]c4ccccc34)CC2)CC1,1.52%,1.34%,-1.26%
OC(CNC1CCCCCC1)c1ccc(Cl)c(Cl)c1 (centres undefined),-0.7%,0.32%,-0.87%
O=C(/C=C/c1ccc(Cl)c(Cl)c1)N1CCC(CN2CCC(c3c[nH]c4ccccc34)C(O)C2)CC1 (centres undefined),7.48%,2.3%,0.72%
O=C(/C=C/c1cccc2ccccc12)NC1CCC(CN2CCC(c3c[nH]c4ccccc34)CC2)CC1 (centres undefined),1.25% and 2.48%,0.21% and 2.66%,-2.33% and 1.25%
O=C(CCC(=O)c1ccc2c3c(cccc13)CC2)NC1CCC(CN2CCC(c3c[nH]c4ccccc34)CC2)CC1 (centres undefined),3.08%,3.49%,4.96%
c1ccc(C(OCCC2CCN(Cc3cccnc3)CC2)c2ccccc2)cc1,0.62%,0.06%,0.26%
OC1(c2ccc(Cl)c(C(F)(F)F)c2)CCN(CCOC2c3ccccc3CSc3ccc(Cl)cc32)CC1 (centres undefined),2.52%,1.04%,2.27%
O=C(Cc1cc(=O)oc2cc(O)ccc12)NC1CCC(CN2CCC(c3c[nH]c4ccccc34)CC2)CC1 (centres undefined),2.39%,2.2%,2.14%

SMILES,inhibition [1],inhibition [2],inhibition [3]
COc1ccc(CCNCc2ccc3c(C)cc(N)nc3c2)cc1,0.82%,2.73%,2.71%
CCCc1c(C(=O)NC2CCC(CN3CCC(c4c[nH]c5ccccc45)CC3)CC2)cnn1-c1c(Cl)cc(Cl)cc1Cl (centres undefined),4.74%,3.29%,3.07%
COc1cccc(C(=O)C2CC2CN2CC=C(c3c[nH]c4ccc(OC)nc34)CC2)c1 (centres undefined),0.65%,1.41%,1.94%
O=C(NCC(=O)N1CCC[C@H]1C(=O)O)[C@@H](Cc1ccccc1)NC(=O)[C@@H]1CCCN1C(=O)CCCc1ccc(O)cc1,–,-1.36%,-1.68%
COC(=O)/C=C/c1ccc(CC(C)NCC(O)c2cccc(Cl)c2)cc1 (centres undefined),-0.32%,-0.19%,-0.96%
COC(=O)c1ccc(CC(C)NCC(O)c2cccc(C(F)(F)F)c2)cc1F (centres undefined),2.16%,2.23%,2.51%
CCCCCC(C)C(C)c1cc(O)c2c3c(c(=O)oc2c1)CN(Cc1ccccc1)CC3 (centres undefined),2.03%,0.04%,-0.43%
CC[C@H]1CN2CC[C@@H]1C[C@H]2[C@H](O)c1cc(-c2ccc(F)cc2)nc2ccc(O)cc12,-0.76%,0.53%,-0.19%
O=C(/C=C/c1ccc(Cl)c(Cl)c1)N1CCC2CC(N3CCC(c4c[nH]c5ccccc45)CC3)CCC2C1 (centres undefined),3.41%,-0.87%,0.24%
CNCCN(C)C(=O)Oc1c(Br)c(C)nc(C)c1-c1ccc(Oc2ccc(OC(F)(F)F)cc2)cc1,2.73%,3.16%,5.59%
CC(C)c1ccc(C=CC(=O)NC2CCC(CN3CCC(c4c[nH]c5ccccc45)CC3)CC2)cc1 (centres undefined),2.2%,1.4%,2.47%
CCCCCc1cc(O)c2c(c1)OC(C)(C)CC2C1=CCN(Cc2cnc3ccccc3c2)CC1 (centres undefined),1.53%,1.25%,0.64%
O=C(/C=C/c1ccc(Cl)cc1)NC1CCC(CN2CCC(c3c[nH]c4ccccc34)CC2)CC1 (centres undefined),0.07% and -1.03%,0.24% and -2.23%,-1.22% and 2.14%
COc1ccc(NC(=S)NC(NC(=O)CF)C(Cl)(Cl)Cl)cc1[N+](=O)[O-] (centres undefined),3.05%,-3.38%,-1.65%
Oc1ccccc1CNCC(O)c1cc(C(F)(F)F)cc(C(F)(F)F)c1 (centres undefined),6.65%,5.51%,4.91%
Cc1[nH]c2ccccc2c1C1=CCN(CCCCC2(C)C(=O)Nc3cccc(F)c32)CC1 (centres undefined),0.46%,-0.62%,0.65%
CC(C)NC(=O)Cn1cc(C2CCN(CC3CCN(C(=O)/C=C/c4ccc(Cl)c(Cl)c4)CC3)CC2)c2ccccc21,1.44%,0.25%,1.41%
